Source: PubChem
ELG1 DNA repair = inhibitors of ELG1-dependent DNA repair in HEK293T cells. HEK293T ELG1-luciferase reporter, luminescence, 16 h; DNA damage induced by 5-fluorouridine. Potency, µM (top dose mostly 46.1 µM), hits mostly inhibitors. actives 2.3% (n = 330,000); also: nearly all actives have a fitted effect of over 55% in size
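DMSO vehicle served as the neutral condition. Each well held 2,000 cells given 5-fluorouridine plus compound; after 16 hr at 37 °C/5% CO2, ONE-Glo was added and luciferase measured 30 min later.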
IL-1B inflam inh = inhibitors of inflammasome signaling (IL-1 beta secretion); actives 4.7% (n = 360,000); THP-1 LPS/ATP IL-1B secretion, AlphaLISA, 16 h; hits give low values; activity change, % at 57.5 µM; in the data active = activity change below about -50%; inconclusive = mostly about -30% to -49%
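Secreted IL-1B measured by AlphaLISA bead assay after 16 h compound exposure of THP-1 cells; compounds (final up to 57.5 uM) added 1 h before LPS (250 ng/mL) and ATP (1.25 mM) stimulation; lower signal means less secretion.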
TDP1 cell noCPT = qHTS for Inhibitors of human tyrosyl-DNA phosphodiesterase 1 (TDP1): qHTS in cells in absence of CPT; DT40 Tdp1-/- hTDP1 cells, no CPT, ATP luminescence, 48 h; Potency, µM (doses to about 46.2 µM), most hits filed as inhibitors; actives 15% (n = 420,000); also: nearly all actives have a fitted effect of over 55% in size
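A cellular qHTS used chicken DT40 cells lacking endogenous Tdp1 but carrying stably transfected human TDP1. Compounds were applied without camptothecin, and cell growth kinetics were judged by ATP-dependent luminescence after ≥48 hr.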
TDP1 cell CPT = growth inhibition of DT40 Tdp1-/-;hTDP1 cells with camptothecin (screen for TDP1 inhibitors) | chicken DT40 Tdp1-/-;hTDP1 cells + 20 nM CPT, ATP luminescence, 48 h | Potency, µM (doses to about 46.2 µM), most hits filed as inhibitors | actives 12% (n = 420,000) | AID 686979; also: nearly all actives have a fitted effect of over 55% in size
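Chicken DT40 Tdp1-/- cells complemented with human TDP1, 400 cells/well, exposed to compounds plus 20 nM camptothecin for at least 48 h at 37 C; viability read as ATP content by CellTiter-Glo luminescence.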
RORgamma inh = blocks mouse ROR gamma transcriptional activity. Potency, µM (series often up to 53.6 µM), hits mostly inhibitors. actives 5.4% (n = 310,000). Drosophila S2 Gal4-RORgamma UAS-luciferase reporter, 20 h. P51450; also: nearly all actives have a fitted effect of over 60% in size
Target sequence (P51450 whole entry, looked up, the tested form may be a part): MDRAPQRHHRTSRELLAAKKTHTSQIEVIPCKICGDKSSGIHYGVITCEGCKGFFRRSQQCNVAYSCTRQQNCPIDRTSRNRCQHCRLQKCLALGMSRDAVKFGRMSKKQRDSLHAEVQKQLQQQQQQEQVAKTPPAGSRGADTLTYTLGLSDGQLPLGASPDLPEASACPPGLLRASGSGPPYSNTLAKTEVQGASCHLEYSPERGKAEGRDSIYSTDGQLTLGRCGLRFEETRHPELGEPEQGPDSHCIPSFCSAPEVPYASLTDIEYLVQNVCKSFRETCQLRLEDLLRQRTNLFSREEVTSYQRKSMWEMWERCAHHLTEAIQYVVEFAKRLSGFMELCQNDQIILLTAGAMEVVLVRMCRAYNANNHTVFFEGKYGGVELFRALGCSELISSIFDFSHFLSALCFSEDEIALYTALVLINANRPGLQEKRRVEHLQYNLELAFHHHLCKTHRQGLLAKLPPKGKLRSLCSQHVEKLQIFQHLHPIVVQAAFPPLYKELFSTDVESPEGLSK
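A Gal4/UAS one-hybrid system in insect cells: metallothionein-promoter Gal4–ROR gamma fusion plus Photinus luciferase reporter. Copper sulfate 700 uM final, 20 hr ambient incubation, luminescent detection after 10 min with reagent.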
Gal4-VP16 FLuc = counter-screen for ROR gamma inhibitors: Gal4-VP16 reporter; Drosophila S2 Gal4-VP16 UAS-luciferase, luminescence, 20 h; Potency, µM (highest dose often 53.6 µM), usual class: inhibitors; actives 3.5% (n = 310,000); AID 2546;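 also: Gal4-VP16 expression switched on by copper sulfate through the metallothionein promoter; nearly all actives have a fitted effect of over 50% in size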
A number is an active result; 0 = inactive; ? = inconclusive; - = no result shown; [ ] = dose if it differs, or a comment. Hits are enriched below; roughly 21% of the tested compounds scored in any of these assays. Unless noted, calls follow the shape of the dose curve; as a rule, active = well fitted curve in the direction sought with a large enough effect; inconclusive = small, poorly fitted or top-dose-only effect, or another doubt; inactive = no such curve, though single readings can be large; an effect the other way counts as inactive or inconclusive.

SMILES	ELG1 DNA repair	IL-1B inflam inh	TDP1 cell noCPT	TDP1 cell CPT	RORgamma inh	Gal4-VP16 FLuc
O=C1Cc2c([nH]c3ccc([N+](=O)[O-])cc23)-c2ccccc2N1	-	-99	1.8µM	1.8µM	-	-
COc1ccc(CNC(=O)c2cnc3sc4cc(OC)ccc4n3c2=O)cc1	-	-	0	0	-	-
Cc1nc(C2COc3ccccc3O2)sc1C(=O)O (stereo not given)	?	0	0	0	0	0
CCCc1nc(-c2ccc(-c3ccc(F)cc3)cc2)no1	?	0	0	0	0	0
COc1cc(C(=O)NCC(c2cccs2)N2CCOCC2)cc(Br)c1OCc1ccccc1 (stereo not given)	0	0	9.2µM	9.2µM	-	-
Cc1ccn2c(=O)c(C(=O)NC(C)c3ccccc3)c(O)nc2c1 (stereo not given)	-	-	23.1µM	?	-	-
CCN(CC(=O)Nc1ccc(OC)cc1)C(=O)c1ccc2c(c1)NC(=O)C(C)S2 (stereo not given)	0	0	0	0	-	-
Cc1nc2nc(SCC(=O)NCCN3CCOCC3)nn2c(C)c1Cc1ccccc1	0	0	0	0	0	0
O=C(Nc1nnc(-c2ccccc2Cl)o1)c1cccnc1	?	0	?	?	0.89µM	1.3µM
O=C(c1csnn1)N1CCC[C@@]2(CCN(Cc3cc(C(F)(F)F)cc(C(F)(F)F)c3)C2)C1	-	-	?	?	0	0
CC(=O)c1c(C)[nH]c(C(=O)OCC(=O)c2c(N)n(CC(C)C)c(=O)n(C)c2=O)c1C	0	0	23.1µM	?	-	-
Cc1ccc(Cn2c(SCc3ccc(C(=O)O)cc3)nc3cccnc32)cc1	-	-	0	0	-	-
CCCc1nc([N+](=O)[O-])c(S(=O)(=O)c2ccccc2)n1CC(C)C	0	-100.1	3.26µM	16.4µM	?	?
O/C(=C\c1ccc2ccccc2n1)c1ccc(O)cc1O	?	0	0	0	2.82µM	8.91µM
COc1ccc2c(CC(=O)Nc3ccc(C)cc3)coc2c1	-	-	0	?	-	-
CCN(C[C@H]1N[C@@](Cc2ccccc2)(C(=O)OC)[C@H]2C(=O)N(Cc3ccccc3)C(=O)[C@@H]12)S(=O)(=O)c1ccc(OC)cc1	?	0	?	?	-	-
Cc1ccc(S(=O)(=O)Cc2ccc(C(=O)N3CCCCCC3)o2)cc1	0	0	0	?	0	0
CC(=O)OCC(=O)N1N=C(c2ccc3ccccc3c2)CC1c1ccccc1 (stereo not given)	0	0	0	0	?	0
Cc1cccc(N2CCN(C(=O)CN3C(=O)C4CC=CCC4C3=O)CC2)c1C (stereo not given)	?	0	?	0	?	0
O=C(c1ccc2c(c1)N(Cc1cccc(Cl)c1)C(=O)c1ccccc1S2(=O)=O)N1CCCC1	-	-	20.6µM	23.1µM	-	-
CCCc1nn2c(=O)cc(COc3ccc(/C=C(\C#N)C(=O)Nc4ccccc4)cc3)nc2s1	-	-	0	0	-	-
Cc1cc(CNC(=O)c2ccc(C)c([N+](=O)[O-])c2)c2ccccc2n1	0	0	9.2µM	13µM	?	0
O=S(=O)(c1cccc(-c2nnc3n2CCCCC3)c1)N1CCCC1	0	0	0	0	0	0
Cc1ccc(C(=O)CSc2cnc3ccccc3n2)cc1C	?	0	?	?	?	?
O=S(=O)(Nc1cccc(-c2ccc3nncn3n2)c1)c1cc(F)ccc1F	0	0	0	?	-	-
SMILES	ELG1 DNA repair	IL-1B inflam inh	TDP1 cell noCPT	TDP1 cell CPT	RORgamma inh	Gal4-VP16 FLuc
NS(=O)(=O)c1ccc(-c2ccc(/C=N/NC(=O)c3ccccc3O)o2)cc1	0	?	0	?	3.5µM	18µM
COc1ccc(C(=O)/C=C/Nc2ccc(S(=O)(=O)Nc3cccc(C(C)=O)c3)cc2)cc1	23µM	0	23µM	?	0	5.6µM
O=C(Cc1ccc(NC(=O)C2CCCN(C(=O)C3CCC3)C2)cc1)Nc1ccc(C(=O)N2CCOCC2)cc1 (stereo not given)	-	0	0	0	-	-
COc1ccc(OC)c(NC(=O)CSc2nnc(-c3ccco3)n2-c2ccccc2)c1	10µM	0	?	21µM	0	0
CCC(C)n1c(SCc2ccc(F)cc2Cl)nc2ccsc2c1=O (stereo not given)	-	-	20.6µM	18.4µM	-	-
O=C(c1ccc(Cl)cc1)c1cccc(O)c1	-	0	?	?	-	-
COc1ccc(C2Nc3ccccc3C(=O)N2Cc2ccccc2)cc1CSc1ccccn1 (stereo not given)	0	-	18µM	23µM	0	0
CN(C)CCNC(=O)C(=O)NCC(c1cccnc1)N1CCN(c2ccc(F)cc2)CC1 (stereo not given)	-	-	0	0	-	-
COc1ccc(C2Nc3ccccc3C(=O)N2Cc2ccco2)cc1COc1ccc(NC(C)=O)cc1 (stereo not given)	?	0	11µM	?	0	0[0.365 µM]
CC(=O)Nc1ccc(C(=O)n2cnc3cc(C)c(C)cc32)cc1	0	0	0	0	0	0
O=C(Cc1ccc(Cl)cc1)N/N=C/c1ccc(O)c(O)c1	-	0	13µM	?	-	-
S=C(Nc1ccc(Cl)cc1)NC1CC2CCC(C1)N2Cc1ccccc1 (stereo not given)	0	-98	16µM	23µM	4µM	?
COc1ccccc1NS(=O)(=O)c1ccc(C)c(C(=O)NCCCN2CCCC2=O)c1	0	0	0	0	-	-
O=C(c1cccc([N+](=O)[O-])c1)N1CCN(c2n[nH]c(=O)[nH]c2=O)CC1	0	0	0	0	0	0
COc1ccc(-c2nc(Cn3c(SCc4cccc(F)c4)nc4ccncc43)c(C)o2)cc1OC	?	?	?	?	0	?
CCOC(=O)CS(=O)(=O)c1nc(-c2ccccc2)cc(C(F)(F)F)n1	?	-125	1.6µM	0.65µM	2.8µM	5µM
O=C(CCl)N1c2ccccc2CCc2ccccc21	?	-	-	-	11.2µM	?
CC1CCN(S(=O)(=O)c2cc(C(=O)N3CCN(c4cccc(Cl)c4)CC3)n(C)c2)CC1	-	-	18µM	?	-	-
O=C(O)c1cc(Oc2ccc([N+](=O)[O-])cc2)cc(Oc2ccc([N+](=O)[O-])cc2)c1	-	-	-	-	0	0
CCSc1nn(CC(=O)Nc2cccc(CC)c2)c(N)c1S(=O)(=O)c1ccccc1	-	-	15µM	?	-	-
COc1cccc(OCC(=O)Nc2ccncc2)c1	0	0	?	0	?	?
COc1ccc(O[C@H]2C=C[C@@H](c3ccccc3)O[C@@H]2COC(=O)CC/C(C)=N/OC[C@@H](O)[C@H]2O[C@@H]3OC(C)(C)O[C@@H]3[C@H]2O)cc1	?	-	-	-	?	0
Cc1cccc2cc(CN(Cc3cccnc3)C(=S)NCCCN(C)C)c(=O)[nH]c12	0	0	?	13µM	0	0
CC(C)=CCC12Oc3cc(O)ccc3C1(O)Oc1cc3c(c(O)c1C2=O)C=CC(C)(C)O3 (stereo not given)	-	0	?	26µM	-	-
CN1CCN(CCn2c(=S)[nH]c3ccccc3c2=O)CC1	0	0	0	0	0	0
C=C(Nc1ccc(OCC)cc1)Nc1ccc(OCC)cc1	-	-	?	?	0	0
O=C(CCl)Nc1cn(-c2ccccc2)nc1-c1ccccc1	?	-97	3.7µM	2.9µM	?	?
